Where “and” joins values, the source holds several entries; their conditions need not be identical. Identical values can stand only once. Some structures have more than one record in an assay (separate samples or runs), and their calls can disagree. Calls of active or inactive are those of the source. The calls were made as follows: active = hit-call score of the fitted dose curve at least 0.9, where 1 is the maximum; inactive = score below 0.9.

One may read the AC50 as the concentration at which the activity in the assay is half-maximal.

One assay is described as follows: ATG_EGR_CIS: Attagene CIS-FACTORIAL HepG2 Assay for human Early Growth Response 1 (EGR1) (AID 2282938). Conditions: HepG2 Attagene CIS-FACTORIAL EGR reporter mRNA; actives raise or lower the signal. In short, it runs like this: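 Read-out: fluorescent reporter-mRNA fragments resolved by capillary electrophoresis after RT-PCR, 24 h post-dose in transiently transfected HepG2. Endogenous transcription-factor activity reported via cis-element-regulated reporter units; gain or loss fitted relative to DMSO.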
For `CC1=CC(=O)/C(=C(/C)O)C(=O)O1`, the result was inactive.

Turning to `CCCCCCCCCC(=O)O`, the compound was called inactive.

`COc1ccc2cc(S(=O)(=O)N[C@H](CC(=O)N[C@H](Cc3ccc(CN4[C@H](C)CCC[C@@H]4C)cc3)C(=O)N(C)C(C)C)c3ccc4c(c3)OCO4)ccc2c1`: the AC50 is 11 µM (active).

Consider `O=C(O)Cn1c(=O)n(Cc2ccc(Br)cc2F)c(=O)c2ccc(Cl)cc21`, for which the outcome was inactive.

Take `CCCCCCCCCCCCO`: the call was inactive.

As to `O=C(OCCCCCCOC(=O)c1ccccc1)c1ccccc1`, the call was inactive.

`CC(C)(C)c1csc(-c2cc3cc(OCc4ccccc4CC(=O)O)ccc3o2)n1`: the AC50 is 14.4 µM (active).

In the case of `Cc1occc1C(=O)Nc1ccc(C(=O)N2CCC(F)(F)/C(=C\C(=O)N3CCC(N4CCCCC4)CC3)c3ccccc32)cc1`, the AC50 was 34.5 µM (active).

Consider `CC(C)(C)c1cc(/C=C2\SC(N)=NC2=O)cc(C(C)(C)C)c1O`, for which the AC50 is 8.13 µM (active).

`CCCCCCCCOc1ccc(C(=O)c2ccccc2)c(O)c1`: the call was inactive.

On to `CN1C(=O)N(c2ccccc2Br)Cc2cnc(Nc3ccc4c(c3)OCC(CO)O4)nc21` (stereo not drawn), for which the AC50 is 12.2 µM (active).

For `O=CCCCC=O`, the call was inactive.

For `CC(C)(c1cc(Br)c(O)c(Br)c1)c1cc(Br)c(O)c(Br)c1`, the AC50 is 47.1 µM (active) and 37.6 µM (active).

Turning to `Cc1cccc2ccccc12`, the call was inactive.

Consider `CCO[Si](CCCNC(N)=O)(OCC)OCC`, for which the result was inactive.

`C[C@]12CC[C@@H]3c4ccc(O)cc4CC[C@H]3[C@@H]1CCC2=O`: the compound was called inactive.

Another assay in a line: ATG_M_19_CIS: Attagene CIS-FACTORIAL HepG2 Assay for M19 Transcription Factor (Internal Marker) (AID 2282939). Conditions: HepG2 Attagene CIS-FACTORIAL M19 internal marker reporter; actives raise or lower the signal. Summed up:
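In this multiplexed cell assay, transiently transfected HepG2 reporter units report endogenous transcription-factor activity; after 24 hours of treatment, labelled reporter cDNA fragments are quantified by capillary electrophoresis and fitted bidirectionally against DMSO.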
For `CC1=CC(=O)/C(=C(/C)O)C(=O)O1`, the compound was called inactive.

For `Cc1oc2c(NC(=O)c3c(Cl)cccc3Cl)cccc2c1C(C)(C)O`, the result was inactive.

Take `CCCCCCCCCC(=O)O`: the compound was called inactive.

Take `COc1ccc2cc(S(=O)(=O)N[C@H](CC(=O)N[C@H](Cc3ccc(CN4[C@H](C)CCC[C@@H]4C)cc3)C(=O)N(C)C(C)C)c3ccc4c(c3)OCO4)ccc2c1`: the compound was called inactive.

Regarding `c1ccc2n[nH]nc2c1`, the result was inactive.

Regarding `CN1C(=O)CC[C@H]1c1cccnc1`, the outcome was inactive.

Turning to `O=C(O)Cn1c(=O)n(Cc2ccc(Br)cc2F)c(=O)c2ccc(Cl)cc21`, the compound was classed as inactive.

With `CCCCCCCCCCCCO`, the result was inactive.

`COc1cc(C(=O)NC2CCN(C)CC2)ccc1Nc1ncc2c(n1)N(C1CCCC1)CC(F)(F)C(=O)N2C`: the result was inactive.

Turning to `O=C(OCCCCCCOC(=O)c1ccccc1)c1ccccc1`, the compound was classed as inactive.

`CC(C)(C)c1csc(-c2cc3cc(OCc4ccccc4CC(=O)O)ccc3o2)n1`: the compound was called inactive.

As for `O=C=NCCCCCCN=C=O`, the result was inactive.

In the case of `O=C1c2ccccc2C(=O)N1CCc1noc(-c2ccc(CN3CCCCCC3)s2)n1`, the compound was classed as inactive.

As to `CCCCCCCCCCCC[N+](C)(C)C`, the compound was called inactive.

For the compound `CC(=O)N1CCN(c2ccc(OC[C@H]3CO[C@](Cn4ccnc4)(c4ccc(Cl)cc4Cl)O3)cc2)CC1`, the compound was classed as inactive.

Turning to `NCc1cccc(C2CCN(C(=O)c3ccc(C#Cc4ccccc4F)o3)CC2)c1`, the call was inactive.

Regarding `O=C1O[C@H]([C@@H](O)CO)C(O)=C1O`, the compound was classed as inactive.

With `Cc1occc1C(=O)Nc1ccc(C(=O)N2CCC(F)(F)/C(=C\C(=O)N3CCC(N4CCCCC4)CC3)c3ccccc32)cc1`, the compound was classed as inactive.

With `CC(C)(C)c1cc(/C=C2\SC(N)=NC2=O)cc(C(C)(C)C)c1O`, the compound was called inactive.

As to `CCCC(=O)OCCC(C)C`, the outcome was inactive.

Take `Cc1ncc(CO)c(CO)c1O`: the compound was called inactive.

Take `CCN(CC)C(=O)c1cc(S(=O)(=O)Cc2ccccc2)c(N2CCC(c3ccccc3)CC2)cc1N(CC)CCN(C)C`: the compound was called inactive.

For the compound `CCCCOC(=O)CC(CC(=O)OCCCC)(OC(C)=O)C(=O)OCCCC`, the result was inactive.

For `Cc1ccc2oc(CN(Cc3ccccc3)C(=O)Nc3c(F)cc(F)cc3F)c(-c3ccc(Cl)cc3)c2c1`, the call was inactive.

For the compound `CCCCCCCCOC(=O)c1cc(O)c(O)c(O)c1`, the outcome was inactive.

Turning to `O=c1[nH]sc2ccccc12`, the compound was classed as inactive.

In the case of `CCCCCCCCOc1ccc(C(=O)c2ccccc2)c(O)c1`, the result was inactive.

In the case of `CN1C(=O)N(c2ccccc2Br)Cc2cnc(Nc3ccc4c(c3)OCC(CO)O4)nc21` (stereo not drawn), the compound was classed as inactive.

On to `Clc1ccccc1C(c1ccccc1)(c1ccccc1)n1ccnc1`, for which the result was inactive.

As to `CC(O)CC(C)(C)O` (stereo not drawn), the result was inactive.

Regarding `CCOC(=O)O[C@H](C)OC(=O)c1ccc2c(c1)cc(C(=O)NC1CCN(C(C)C)CC1)n2Cc1cc(-c2ccc(Cl)s2)on1`, the outcome was inactive.

As to `O=CCCCC=O`, the call was inactive.

For the compound `CC(C)(c1cc(Br)c(O)c(Br)c1)c1cc(Br)c(O)c(Br)c1`, the outcome was inactive.

`Cc1cccc2ccccc12`: the outcome was inactive.

As to `CC(C)(O)c1ccc(CNC(=O)c2cccnc2Oc2ccc3nonc3c2)cc1`, the outcome was inactive.

For `CCO[Si](CCCNC(N)=O)(OCC)OCC`, the outcome was inactive.

For `C[C@]12CC[C@@H]3c4ccc(O)cc4CC[C@H]3[C@@H]1CCC2=O`, the compound was classed as inactive.

For `COc1cccc([C@H](O)C2CCN(CCc3ccc(F)cc3)CC2)c1OC`, the result was inactive.

A further assay in a line: ATG_ERE_CIS: Attagene CIS-FACTORIAL HepG2 Assay for Estrogen Response Element (ERE) (AID 2282940). As to conditions: HepG2 ERE cis-reporter, Attagene RNA transcript; actives raise or lower the signal. Summed up: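 Measuring endogenous transcription factor output, the assay doses transfected HepG2 cells for 24 hours and quantifies reporter transcripts by fluorescent RT-PCR and capillary electrophoresis, with DMSO as baseline.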
As to `CC1=CC(=O)/C(=C(/C)O)C(=O)O1`, the compound was classed as inactive.

Turning to `Cc1oc2c(NC(=O)c3c(Cl)cccc3Cl)cccc2c1C(C)(C)O`, the outcome was inactive.

As to `COc1ccc2cc(S(=O)(=O)N[C@H](CC(=O)N[C@H](Cc3ccc(CN4[C@H](C)CCC[C@@H]4C)cc3)C(=O)N(C)C(C)C)c3ccc4c(c3)OCO4)ccc2c1`, the result was inactive.

As for `O=C(O)Cn1c(=O)n(Cc2ccc(Br)cc2F)c(=O)c2ccc(Cl)cc21`, the outcome was inactive.

Turning to `CCCCCCCCCCCCO`, the compound was called inactive.

Turning to `COc1cc(C(=O)NC2CCN(C)CC2)ccc1Nc1ncc2c(n1)N(C1CCCC1)CC(F)(F)C(=O)N2C`, the call was inactive.

In the case of `O=C(OCCCCCCOC(=O)c1ccccc1)c1ccccc1`, the compound was called inactive.

As to `CC(C)(C)c1csc(-c2cc3cc(OCc4ccccc4CC(=O)O)ccc3o2)n1`, the compound was called inactive.

In the case of `O=C=NCCCCCCN=C=O`, the result was inactive.

In the case of `O=C1c2ccccc2C(=O)N1CCc1noc(-c2ccc(CN3CCCCCC3)s2)n1`, the outcome was inactive.

Take `CC(=O)N1CCN(c2ccc(OC[C@H]3CO[C@](Cn4ccnc4)(c4ccc(Cl)cc4Cl)O3)cc2)CC1`: the compound was classed as inactive.

Consider `NCc1cccc(C2CCN(C(=O)c3ccc(C#Cc4ccccc4F)o3)CC2)c1`, for which the half-maximal activity concentration (AC50) is 2.81 µM (active).

For the compound `Cc1occc1C(=O)Nc1ccc(C(=O)N2CCC(F)(F)/C(=C\C(=O)N3CCC(N4CCCCC4)CC3)c3ccccc32)cc1`, the result was inactive.

`CC(C)(C)c1cc(/C=C2\SC(N)=NC2=O)cc(C(C)(C)C)c1O`: the call was inactive.

Take `CCCC(=O)OCCC(C)C`: the result was inactive.

With `CCN(CC)C(=O)c1cc(S(=O)(=O)Cc2ccccc2)c(N2CCC(c3ccccc3)CC2)cc1N(CC)CCN(C)C`, the call was inactive.

For the compound `Cc1ccc2oc(CN(Cc3ccccc3)C(=O)Nc3c(F)cc(F)cc3F)c(-c3ccc(Cl)cc3)c2c1`, the call was inactive.

Turning to `CCCCCCCCOC(=O)c1cc(O)c(O)c(O)c1`, the compound was called inactive.

`O=c1[nH]sc2ccccc12`: the result was inactive.

With `CCCCCCCCOc1ccc(C(=O)c2ccccc2)c(O)c1`, the result was inactive.

`CN1C(=O)N(c2ccccc2Br)Cc2cnc(Nc3ccc4c(c3)OCC(CO)O4)nc21` (stereo not drawn): the compound was called inactive.

Consider `Clc1ccccc1C(c1ccccc1)(c1ccccc1)n1ccnc1`, for which the AC50 was 0.438 µM (active).

With `CCOC(=O)O[C@H](C)OC(=O)c1ccc2c(c1)cc(C(=O)NC1CCN(C(C)C)CC1)n2Cc1cc(-c2ccc(Cl)s2)on1`, the AC50 is 33 µM (active).

With `O=CCCCC=O`, the compound was called inactive.

With `Cc1cccc2ccccc12`, the AC50 was 76.8 µM (active) and the outcome was inactive.

With `CC(C)(O)c1ccc(CNC(=O)c2cccnc2Oc2ccc3nonc3c2)cc1`, the result was inactive.

For `CCO[Si](CCCNC(N)=O)(OCC)OCC`, the compound was called inactive.

In the case of `COc1cccc([C@H](O)C2CCN(CCc3ccc(F)cc3)CC2)c1OC`, the compound was classed as inactive.

The values are drawn from PubChem BioAssay (EPA / NIEHS).
